Our source for the inhibition values is ChEMBL document CHEMBL1961873, “Compounds: GSK PKIS; Assays: Nanosyn kinase panel” (2012).

A word on the inhibition: it is the relative decrease from the control value, in per cent.

Assay [1] deals with Protein kinase C gamma type (Homo sapiens) (UniProt P05129). The conditions noted are these: at 1 µM.
For assay [2], the target named is T1, Protein kinase C iota type (Homo sapiens) (UniProt P41743).
T1 sequence (whole entry): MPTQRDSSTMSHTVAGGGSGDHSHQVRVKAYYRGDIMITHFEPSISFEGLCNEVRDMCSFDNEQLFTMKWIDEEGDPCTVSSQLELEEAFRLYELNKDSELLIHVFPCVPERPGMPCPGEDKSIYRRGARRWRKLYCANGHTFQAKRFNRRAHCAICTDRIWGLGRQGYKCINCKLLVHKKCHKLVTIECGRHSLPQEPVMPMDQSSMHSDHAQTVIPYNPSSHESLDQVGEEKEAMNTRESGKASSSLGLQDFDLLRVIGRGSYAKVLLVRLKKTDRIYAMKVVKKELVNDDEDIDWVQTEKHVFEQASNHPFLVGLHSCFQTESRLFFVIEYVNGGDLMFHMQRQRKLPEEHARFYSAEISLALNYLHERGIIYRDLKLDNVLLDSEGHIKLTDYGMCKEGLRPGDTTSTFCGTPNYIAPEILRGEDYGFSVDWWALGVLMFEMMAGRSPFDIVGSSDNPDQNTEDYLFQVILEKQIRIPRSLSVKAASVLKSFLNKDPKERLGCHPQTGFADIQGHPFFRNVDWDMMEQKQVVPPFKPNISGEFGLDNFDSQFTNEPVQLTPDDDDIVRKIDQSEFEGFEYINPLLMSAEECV
The conditions noted are these: at 0.1 µM.

The target of assay [3] is T1, Protein kinase C iota type (Homo sapiens). The conditions noted are these: at 1 µM.
Assay [4] concerns the target Protein kinase C theta type (Homo sapiens) (UniProt Q04759). The settings on record: at 0.1 µM.
The target is the same in assay [5]. The conditions noted are these: at 1 µM.
Assay [6] addresses Protein kinase C beta type (Homo sapiens) (UniProt P05771). The conditions noted are these: at 0.1 µM.
For assay [7] the target is unchanged. The conditions noted are these: at 1 µM.
Assay [8] addresses T2, Serine/threonine-protein kinase D1 (Homo sapiens) (UniProt Q15139).
T2 sequence (whole entry): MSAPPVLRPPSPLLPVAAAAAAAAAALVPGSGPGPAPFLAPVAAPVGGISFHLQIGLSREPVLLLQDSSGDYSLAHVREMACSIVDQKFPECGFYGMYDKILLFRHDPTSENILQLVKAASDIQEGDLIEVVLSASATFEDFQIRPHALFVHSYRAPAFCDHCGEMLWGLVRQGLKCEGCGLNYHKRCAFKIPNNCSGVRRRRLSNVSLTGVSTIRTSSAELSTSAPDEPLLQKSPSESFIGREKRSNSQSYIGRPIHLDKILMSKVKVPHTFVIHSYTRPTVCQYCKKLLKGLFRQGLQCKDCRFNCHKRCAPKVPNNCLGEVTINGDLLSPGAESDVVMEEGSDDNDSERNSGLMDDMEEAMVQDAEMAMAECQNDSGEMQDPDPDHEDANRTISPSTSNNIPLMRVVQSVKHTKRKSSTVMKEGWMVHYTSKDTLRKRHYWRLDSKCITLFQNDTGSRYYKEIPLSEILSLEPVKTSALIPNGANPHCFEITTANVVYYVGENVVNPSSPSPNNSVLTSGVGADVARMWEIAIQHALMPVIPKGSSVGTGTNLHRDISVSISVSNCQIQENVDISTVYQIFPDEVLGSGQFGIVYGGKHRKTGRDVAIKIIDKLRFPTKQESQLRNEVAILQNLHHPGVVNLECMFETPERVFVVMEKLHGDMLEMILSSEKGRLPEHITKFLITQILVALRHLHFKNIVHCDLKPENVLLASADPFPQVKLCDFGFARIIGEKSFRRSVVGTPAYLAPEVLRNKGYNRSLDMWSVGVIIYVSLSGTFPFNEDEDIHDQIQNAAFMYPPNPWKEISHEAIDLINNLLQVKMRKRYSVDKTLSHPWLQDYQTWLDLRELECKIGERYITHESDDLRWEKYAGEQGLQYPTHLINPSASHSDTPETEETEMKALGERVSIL
The settings on record: at 0.1 µM.

For assay [9], the target named is T2, Serine/threonine-protein kinase D1 (Homo sapiens). The settings on record: at 1 µM.
For assay [10], the target named is T3, Serine/threonine-protein kinase D2 (Homo sapiens) (UniProt Q9BZL6).
T3 sequence (whole entry): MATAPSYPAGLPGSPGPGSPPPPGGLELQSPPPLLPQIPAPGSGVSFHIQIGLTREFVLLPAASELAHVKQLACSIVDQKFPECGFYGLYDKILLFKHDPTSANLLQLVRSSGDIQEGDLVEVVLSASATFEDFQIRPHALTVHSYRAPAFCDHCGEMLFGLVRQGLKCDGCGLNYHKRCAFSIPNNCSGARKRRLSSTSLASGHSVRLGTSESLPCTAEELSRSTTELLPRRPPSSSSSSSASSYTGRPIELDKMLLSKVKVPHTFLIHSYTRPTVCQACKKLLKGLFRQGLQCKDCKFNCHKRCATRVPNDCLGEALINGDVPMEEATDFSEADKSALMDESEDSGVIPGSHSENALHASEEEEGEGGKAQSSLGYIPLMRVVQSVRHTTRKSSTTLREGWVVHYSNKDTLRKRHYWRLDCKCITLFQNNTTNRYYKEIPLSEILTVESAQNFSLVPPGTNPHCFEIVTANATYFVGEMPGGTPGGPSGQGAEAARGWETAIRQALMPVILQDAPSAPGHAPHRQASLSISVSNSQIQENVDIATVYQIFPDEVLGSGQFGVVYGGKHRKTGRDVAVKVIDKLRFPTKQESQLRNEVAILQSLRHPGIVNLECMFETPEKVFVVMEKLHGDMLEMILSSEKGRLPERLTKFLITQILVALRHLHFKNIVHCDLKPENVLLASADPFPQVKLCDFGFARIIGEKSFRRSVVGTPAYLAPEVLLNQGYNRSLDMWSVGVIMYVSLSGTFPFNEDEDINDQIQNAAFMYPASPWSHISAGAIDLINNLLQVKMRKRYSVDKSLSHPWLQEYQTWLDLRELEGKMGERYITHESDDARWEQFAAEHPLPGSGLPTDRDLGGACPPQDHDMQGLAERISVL
The settings on record: at 0.1 µM.

Assay [11] deals with T3, Serine/threonine-protein kinase D2 (Homo sapiens). The conditions noted are these: at 1 µM.
Assay [12] deals with T4, Serine/threonine-protein kinase D3 (Homo sapiens) (UniProt O94806).
T4 sequence (whole entry): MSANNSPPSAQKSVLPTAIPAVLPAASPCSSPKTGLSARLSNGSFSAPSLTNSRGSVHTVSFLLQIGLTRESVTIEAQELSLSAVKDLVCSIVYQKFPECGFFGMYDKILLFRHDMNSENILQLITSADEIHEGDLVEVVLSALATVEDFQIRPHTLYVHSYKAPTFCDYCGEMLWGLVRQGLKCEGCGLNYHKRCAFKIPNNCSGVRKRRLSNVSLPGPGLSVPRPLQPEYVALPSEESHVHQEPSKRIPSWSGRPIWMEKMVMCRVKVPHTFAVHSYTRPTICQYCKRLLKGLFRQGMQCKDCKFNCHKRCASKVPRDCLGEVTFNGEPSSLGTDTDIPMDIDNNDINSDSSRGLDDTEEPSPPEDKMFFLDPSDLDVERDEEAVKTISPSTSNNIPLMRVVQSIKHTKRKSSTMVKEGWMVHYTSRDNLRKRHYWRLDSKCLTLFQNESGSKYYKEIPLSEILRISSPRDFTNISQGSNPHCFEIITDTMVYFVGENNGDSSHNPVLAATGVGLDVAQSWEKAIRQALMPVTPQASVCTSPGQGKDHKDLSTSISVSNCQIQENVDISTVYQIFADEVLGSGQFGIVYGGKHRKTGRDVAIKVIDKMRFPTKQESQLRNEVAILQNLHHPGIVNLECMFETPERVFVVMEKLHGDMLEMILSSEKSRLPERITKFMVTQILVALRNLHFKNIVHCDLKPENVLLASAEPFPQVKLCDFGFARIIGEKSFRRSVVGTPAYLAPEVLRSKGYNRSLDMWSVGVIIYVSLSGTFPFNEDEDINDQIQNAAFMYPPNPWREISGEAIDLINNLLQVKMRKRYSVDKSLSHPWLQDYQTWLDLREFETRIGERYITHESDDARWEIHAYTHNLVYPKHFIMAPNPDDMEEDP
The conditions noted are these: at 0.1 µM.

Assay [13] deals with T4, Serine/threonine-protein kinase D3 (Homo sapiens). The conditions noted are these: at 1 µM.
Assay [14] has as its target T5, cGMP-dependent protein kinase 1 (Homo sapiens) (UniProt Q13976).
T5 sequence (whole entry): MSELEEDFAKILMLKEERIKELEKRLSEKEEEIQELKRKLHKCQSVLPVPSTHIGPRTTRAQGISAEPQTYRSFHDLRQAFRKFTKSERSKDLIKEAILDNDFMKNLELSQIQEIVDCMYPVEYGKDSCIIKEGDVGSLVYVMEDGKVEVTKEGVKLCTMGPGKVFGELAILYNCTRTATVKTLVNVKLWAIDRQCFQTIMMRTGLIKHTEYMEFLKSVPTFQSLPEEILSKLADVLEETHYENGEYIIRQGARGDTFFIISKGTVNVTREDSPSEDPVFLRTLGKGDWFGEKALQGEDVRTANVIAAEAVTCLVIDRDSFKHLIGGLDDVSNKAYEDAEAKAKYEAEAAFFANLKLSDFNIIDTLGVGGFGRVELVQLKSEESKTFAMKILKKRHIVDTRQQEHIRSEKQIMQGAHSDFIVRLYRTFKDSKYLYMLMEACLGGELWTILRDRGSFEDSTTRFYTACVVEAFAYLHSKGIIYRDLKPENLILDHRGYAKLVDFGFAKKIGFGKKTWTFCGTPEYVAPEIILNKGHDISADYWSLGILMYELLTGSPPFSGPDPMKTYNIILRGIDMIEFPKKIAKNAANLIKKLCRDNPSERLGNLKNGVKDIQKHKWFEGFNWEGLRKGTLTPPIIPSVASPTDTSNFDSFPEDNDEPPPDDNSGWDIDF
The conditions noted are these: at 0.1 µM.

The target in assay [15] is T5, cGMP-dependent protein kinase 1 (Homo sapiens). The conditions noted are these: at 1 µM.
Assay [16] addresses T6, cGMP-dependent protein kinase 2 (Homo sapiens) (UniProt Q13237).
T6 sequence (whole entry): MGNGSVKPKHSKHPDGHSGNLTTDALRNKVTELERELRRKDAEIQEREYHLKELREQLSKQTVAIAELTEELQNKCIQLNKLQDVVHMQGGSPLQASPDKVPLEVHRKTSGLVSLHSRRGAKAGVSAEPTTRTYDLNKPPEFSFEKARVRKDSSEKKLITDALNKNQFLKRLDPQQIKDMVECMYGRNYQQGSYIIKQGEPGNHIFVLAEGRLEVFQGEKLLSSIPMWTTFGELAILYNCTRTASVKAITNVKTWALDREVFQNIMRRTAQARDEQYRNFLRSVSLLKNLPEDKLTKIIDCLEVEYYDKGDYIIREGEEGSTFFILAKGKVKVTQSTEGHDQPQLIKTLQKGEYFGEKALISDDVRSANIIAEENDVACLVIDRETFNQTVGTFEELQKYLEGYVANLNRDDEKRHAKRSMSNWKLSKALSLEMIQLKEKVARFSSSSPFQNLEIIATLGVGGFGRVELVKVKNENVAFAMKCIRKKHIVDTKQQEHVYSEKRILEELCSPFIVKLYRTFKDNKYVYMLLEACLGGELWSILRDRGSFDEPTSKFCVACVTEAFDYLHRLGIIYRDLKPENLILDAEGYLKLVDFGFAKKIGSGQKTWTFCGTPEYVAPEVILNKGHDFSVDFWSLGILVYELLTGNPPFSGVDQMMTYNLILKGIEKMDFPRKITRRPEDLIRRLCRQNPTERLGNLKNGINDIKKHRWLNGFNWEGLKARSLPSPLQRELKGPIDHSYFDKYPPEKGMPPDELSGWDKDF
The settings on record: at 0.1 µM.

The target in assay [17] is T6, cGMP-dependent protein kinase 2 (Homo sapiens). The conditions noted are these: at 1 µM.
The target in assay [18] is T7, cAMP-dependent protein kinase catalytic subunit PRKX (Homo sapiens) (UniProt P51817).
T7 sequence (whole entry): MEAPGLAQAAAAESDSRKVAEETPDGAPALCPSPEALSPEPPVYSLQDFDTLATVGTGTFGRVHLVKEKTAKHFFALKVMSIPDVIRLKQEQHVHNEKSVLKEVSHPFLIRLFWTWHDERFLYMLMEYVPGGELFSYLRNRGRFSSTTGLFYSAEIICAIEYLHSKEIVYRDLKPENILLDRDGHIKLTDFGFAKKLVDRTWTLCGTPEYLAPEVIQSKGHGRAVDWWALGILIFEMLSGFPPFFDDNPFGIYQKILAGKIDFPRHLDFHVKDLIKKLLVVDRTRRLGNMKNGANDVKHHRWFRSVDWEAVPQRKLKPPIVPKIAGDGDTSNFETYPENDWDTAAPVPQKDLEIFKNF
The settings on record: at 0.1 µM.

Assay [19] deals with T7, cAMP-dependent protein kinase catalytic subunit PRKX (Homo sapiens). The conditions noted are these: at 1 µM.
Assay [20] concerns the target Rho-associated protein kinase 1 (Homo sapiens) (UniProt Q13464). The conditions noted are these: at 0.1 µM.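 Note: values are mean percent inhibition of ROCK1.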

Chain of Protein kinase C beta type (Homo sapiens) (P05771 2-671 limits assumed): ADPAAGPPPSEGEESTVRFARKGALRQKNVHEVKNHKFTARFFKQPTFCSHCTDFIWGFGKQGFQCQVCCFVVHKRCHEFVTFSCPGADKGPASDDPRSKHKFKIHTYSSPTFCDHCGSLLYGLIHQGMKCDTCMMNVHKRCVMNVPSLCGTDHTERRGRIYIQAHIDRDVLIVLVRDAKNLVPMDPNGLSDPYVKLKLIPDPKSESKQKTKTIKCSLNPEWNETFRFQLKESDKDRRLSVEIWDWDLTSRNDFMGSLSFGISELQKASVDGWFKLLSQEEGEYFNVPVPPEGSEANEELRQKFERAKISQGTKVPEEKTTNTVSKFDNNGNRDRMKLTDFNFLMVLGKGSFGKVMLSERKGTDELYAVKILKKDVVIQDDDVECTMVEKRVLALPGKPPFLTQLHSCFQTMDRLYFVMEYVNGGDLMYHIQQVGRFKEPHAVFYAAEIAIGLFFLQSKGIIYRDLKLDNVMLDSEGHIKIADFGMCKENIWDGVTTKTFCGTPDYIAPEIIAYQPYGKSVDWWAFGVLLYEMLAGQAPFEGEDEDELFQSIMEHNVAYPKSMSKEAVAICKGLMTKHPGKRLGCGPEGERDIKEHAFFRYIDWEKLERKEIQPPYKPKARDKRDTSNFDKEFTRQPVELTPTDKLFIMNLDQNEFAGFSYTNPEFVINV
Chain of Protein kinase C theta type (Homo sapiens) (Q04759 whole entry, looked up): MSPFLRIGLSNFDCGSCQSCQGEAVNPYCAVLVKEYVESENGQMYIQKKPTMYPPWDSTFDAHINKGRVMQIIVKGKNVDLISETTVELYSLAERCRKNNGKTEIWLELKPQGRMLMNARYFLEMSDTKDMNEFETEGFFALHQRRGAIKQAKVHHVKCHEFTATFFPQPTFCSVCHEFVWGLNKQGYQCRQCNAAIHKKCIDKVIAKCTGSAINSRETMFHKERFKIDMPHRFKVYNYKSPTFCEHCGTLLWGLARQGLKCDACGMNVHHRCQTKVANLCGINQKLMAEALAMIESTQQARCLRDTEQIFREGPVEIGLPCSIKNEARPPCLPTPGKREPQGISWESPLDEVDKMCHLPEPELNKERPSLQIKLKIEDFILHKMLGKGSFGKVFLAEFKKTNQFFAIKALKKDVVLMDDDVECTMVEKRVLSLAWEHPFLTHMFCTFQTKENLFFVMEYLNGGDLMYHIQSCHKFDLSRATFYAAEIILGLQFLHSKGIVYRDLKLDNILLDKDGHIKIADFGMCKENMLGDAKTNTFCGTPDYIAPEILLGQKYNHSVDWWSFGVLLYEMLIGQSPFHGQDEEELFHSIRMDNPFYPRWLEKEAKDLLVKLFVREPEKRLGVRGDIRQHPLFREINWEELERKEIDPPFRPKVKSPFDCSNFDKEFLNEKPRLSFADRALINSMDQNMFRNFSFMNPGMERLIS
Chain of Rho-associated protein kinase 1 (Homo sapiens) (Q13464 2-1354 limits assumed): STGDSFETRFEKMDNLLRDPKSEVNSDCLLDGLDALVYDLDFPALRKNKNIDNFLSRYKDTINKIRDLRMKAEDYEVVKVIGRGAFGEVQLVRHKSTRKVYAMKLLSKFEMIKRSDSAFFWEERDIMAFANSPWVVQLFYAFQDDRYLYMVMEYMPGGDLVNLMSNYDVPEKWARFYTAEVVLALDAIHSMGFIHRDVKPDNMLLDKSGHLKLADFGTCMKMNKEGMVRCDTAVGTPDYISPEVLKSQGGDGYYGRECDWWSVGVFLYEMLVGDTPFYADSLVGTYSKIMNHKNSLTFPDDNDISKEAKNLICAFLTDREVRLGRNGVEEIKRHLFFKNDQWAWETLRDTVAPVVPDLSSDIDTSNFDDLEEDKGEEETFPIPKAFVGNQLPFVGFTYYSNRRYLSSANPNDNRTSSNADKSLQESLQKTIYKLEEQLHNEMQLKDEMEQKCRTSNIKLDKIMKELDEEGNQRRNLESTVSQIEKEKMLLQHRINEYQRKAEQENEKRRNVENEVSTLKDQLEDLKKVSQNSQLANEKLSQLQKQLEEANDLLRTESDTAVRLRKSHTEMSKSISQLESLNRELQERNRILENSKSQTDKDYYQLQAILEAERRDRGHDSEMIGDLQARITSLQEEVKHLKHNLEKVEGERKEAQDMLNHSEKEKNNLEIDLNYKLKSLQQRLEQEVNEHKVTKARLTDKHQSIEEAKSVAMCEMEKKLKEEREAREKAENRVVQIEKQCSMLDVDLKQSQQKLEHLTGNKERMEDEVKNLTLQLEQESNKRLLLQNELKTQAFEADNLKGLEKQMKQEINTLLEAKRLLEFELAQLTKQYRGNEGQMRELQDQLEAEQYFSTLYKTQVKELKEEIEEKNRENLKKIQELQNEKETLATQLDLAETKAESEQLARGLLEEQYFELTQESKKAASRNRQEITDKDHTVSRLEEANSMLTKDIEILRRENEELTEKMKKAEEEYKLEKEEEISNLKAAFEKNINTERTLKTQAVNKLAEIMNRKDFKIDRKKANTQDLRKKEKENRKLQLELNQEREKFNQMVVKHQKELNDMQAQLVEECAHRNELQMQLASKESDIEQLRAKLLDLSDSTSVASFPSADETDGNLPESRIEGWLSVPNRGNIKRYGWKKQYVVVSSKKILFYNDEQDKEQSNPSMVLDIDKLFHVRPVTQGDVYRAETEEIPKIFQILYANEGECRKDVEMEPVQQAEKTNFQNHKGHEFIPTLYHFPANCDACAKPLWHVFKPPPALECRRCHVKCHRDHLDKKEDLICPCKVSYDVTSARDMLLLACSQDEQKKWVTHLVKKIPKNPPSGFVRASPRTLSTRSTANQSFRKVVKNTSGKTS

`COc1cccc(COc2cc(-n3cnc4ccccc43)sc2C(N)=O)c1`: the inhibition is 3.94% in assay [1]; -0.74% in assay [2]; -0.85% in [3]; 1.23% in assay [4]; 1.18% in assay [5]; 0.72% in [6]. Besides, the inhibition in assay [7] is 1.77%; in assay [8], 0.37%; in assay [9] it was 1.82%; in assay [10], 1.64%; in [11], 0.96%; in [12] it was 0.24%. The inhibition in [13] was 0.32%; in [14], 0.58%; in assay [15], -0.92%; in assay [16], 1.93%; in assay [17], -0.04%; in assay [18], 1.72%. Moreover, the values for the inhibition in assay [19] and in assay [20] were 1.42% and -0.06%, respectively.

Take `NS(=O)(=O)c1ccc(-c2ccc3c(NC(=O)C4CC4)n[nH]c3c2)cc1`: the inhibition in assay [1] was 0.37%; in [2], 1.06%; in assay [3], 3.22%; in [4], 1.13%; in [5] it was -0.43%; in [6] it was 0.67%. Also, the inhibition in assay [7] is 1.78%; in [8] it was 1.17%; in assay [9] it was 1.47%; in [10] it was 1.52%; in assay [11], 0.5%; in [12] it was 1.37%. Further, the inhibition is 0.5% in assay [13]; 0.62% in assay [14]; 1.57% in assay [15]; 1.04% in assay [16]; 3.29% in assay [17]; 1.26% in assay [18]. For the same molecule, the results for the inhibition in [19] and in assay [20] were -1.16% and 1.11%, respectively.
